# Results: PubChem BioAssay (EPA / NIEHS)
# Where “and” joins values, the source holds several entries; their conditions need not be identical. Equal entries are not always repeated. Records with an inconclusive call do not appear. Calls of active or inactive are those of the source. The calls were made as follows, unless noted: active = hit-call score of the fitted dose curve at least 0.9, where 1 is the maximum; inconclusive = response in the unintended direction; inactive = score below 0.9.
# Assays:
# [1] = molecular target: Bile acid receptor (Homo sapiens) (UniProt Q96RI1); experiment: ATG_FXR_TRANS: Attagene TRANS-FACTORIAL HepG2 Assay for Farnesoid X Receptor (FXR) (AID 2282979); conditions: HepG2 Attagene TRANS FXR-GAL4 reporter transcription;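 also: hits raise reporter mRNA above DMSO so AC50 marks FXR activation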
# Summary of the method: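 Reporter transcripts from transfected HepG2 cells were measured 24 h after dosing, using RT-PCR with capillary electrophoresis of 6-FAM-labelled fragments. The read-out reflects activity of exogenous FXR-Gal4 chimera on GAL4-UAS units, with induction relative to DMSO.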
# [2] = molecular target: Oxysterols receptor LXR-alpha (Homo sapiens) (UniProt Q13133); experiment: ATG_LXRa_TRANS: Attagene TRANS-FACTORIAL HepG2 Assay for human Liver X Receptor alpha (LXRa) (AID 2282980); conditions: HepG2 Attagene TRANS reporter, LXRa transactivation
# Summary of the method: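 Chemical-induced reporter mRNA measured by RT-PCR with fluorescent labelling and capillary electrophoresis after 24 h dosing of transiently transfected HepG2 cells expressing exogenous NR-Gal4 chimeras; increases scored against DMSO baseline.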
# [3] = molecular target: Oxysterols receptor LXR-beta (Homo sapiens) (UniProt P55055); experiment: ATG_LXRb_TRANS: Attagene TRANS-FACTORIAL HepG2 Assay for human Liver X Receptor beta (LXRb) (AID 2282981); conditions: HepG2 Attagene TRANS GAL4-LXRb reporter, mRNA
# Summary of the method: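 After 24 h of chemical treatment, transfected HepG2 cells yield total RNA; reporter cDNA is PCR-amplified, FAM-labelled, HpaI-cut and run on capillary electrophoresis. Signal reflects chimeric LXRb-Gal4 activity on GAL4-UAS reporters.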
# [4] = molecular target: Nuclear receptor subfamily 4 group A member 2 (Homo sapiens) (UniProt P43354); experiment: ATG_NURR1_TRANS: Attagene TRANS-FACTORIAL HepG2 Assay for human Nuclear Receptor Related Protein 1 (NURR1) (AID 2282985); conditions: HepG2 Attagene TRANS reporter, mRNA readout
# Summary of the method: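 Measures transcriptional activation by an exogenous NR-Gal4 chimera in transfected HepG2 liver cells. After 24 h, reporter RNA is reverse-transcribed, amplified and resolved by capillary electrophoresis; DMSO defines baseline.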
# [5] = molecular target: Transcriptional activator Myb (Homo sapiens) (UniProt P10242); experiment: ATG_Myb_CIS: Attagene CIS-FACTORIAL HepG2 Assay for human Myeloblastosis (Myb) Proto-Oncogene Transcription Factor (AID 2282986; active = hit-call score of the fitted dose curve at least 0.9, where 1 is the maximum; inactive = score below 0.9); conditions: HepG2 Attagene CIS-FACTORIAL Myb reporter transcription; actives raise or lower the signal
# Summary of the method: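 HepG2 cells were transiently transfected with cis-regulated multiple reporter transcription units reflecting endogenous Myb activity, then exposed to compound for 24 hours. Reporter mRNA was measured by RT-PCR with capillary electrophoresis; bidirectional fitting versus DMSO baseline.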
# [6] = molecular target: Nuclear respiratory factor 1 (Homo sapiens) (UniProt Q16656); experiment: ATG_NRF1_CIS: Attagene CIS-FACTORIAL HepG2 Assay for human Nuclear Respiratory Factor 1 (NRF1) Orphan Gene (AID 2282987; active = hit-call score of the fitted dose curve at least 0.9, where 1 is the maximum; inactive = score below 0.9); conditions: HepG2 NRF1 cis-element reporter, Attagene multiplex; actives raise or lower the signal
# Summary of the method: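 HepG2 cells transiently transfected with multiple reporter transcription units under cis-regulatory promoter control, so endogenous transcription-factor activity is read. After 24 h compound exposure, reporter mRNA quantified by RT-PCR, fluorescent labelling, HpaI digestion and capillary electrophoresis; bidirectional fitting versus DMSO.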
# [7] = ATG_M_32_TRANS: Attagene TRANS-FACTORIAL HepG2 Assay for M32 Transcription Factor (Internal Marker) (AID 2282984); conditions: HepG2 Attagene TRANS M32 internal marker reporter;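 also: transcript level of a background control reporter unit measured by RT-PCR and capillary electrophoresis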
# Summary of the method: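 Cell-based TRANS-format assay in HepG2: exogenous chimeric GAL4 reporter units transiently expressed, compounds applied 24 h. Reporter mRNA detected by RT-PCR plus capillary electrophoresis; this readout is an internal background marker.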
# [8] = molecular target: Hepatocyte nuclear factor 4-alpha (Homo sapiens) (UniProt P41235); experiment: ATG_HNF4a_TRANS: Attagene TRANS-FACTORIAL HepG2 Assay for human Hepatocyte Nuclear Factor 4 alpha (HNF4a) (AID 2282982); conditions: HepG2 HNF4a transactivation reporter, mRNA readout
# Summary of the method: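 Multiplexed reporter assay: transfected HepG2, 24 h exposure, total RNA → oligo(dT) RT → PCR → 6-FAM extension → HpaI digest → CE fluorescence. DMSO = negative control.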
# [9] = ATG_M_06_TRANS: Attagene TRANS-FACTORIAL HepG2 Assay for M06 Transcription Factor (Internal Marker) (AID 2282983); conditions: HepG2 Attagene TRANS M06 internal marker reporter;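 also: reporter transcript level by RT-PCR then capillary electrophoresis fluorescence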
# Summary of the method: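 Background-control reporter readout: after 24 h chemical exposure of transiently transfected HepG2 (GAL4-UAS reporter units), mRNA quantified by RT-PCR with fluorescent labeling and capillary electrophoresis. Gain-of-signal fitting against DMSO baseline.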
# Chain of Nuclear respiratory factor 1 (Homo sapiens) (Q16656 whole entry, looked up): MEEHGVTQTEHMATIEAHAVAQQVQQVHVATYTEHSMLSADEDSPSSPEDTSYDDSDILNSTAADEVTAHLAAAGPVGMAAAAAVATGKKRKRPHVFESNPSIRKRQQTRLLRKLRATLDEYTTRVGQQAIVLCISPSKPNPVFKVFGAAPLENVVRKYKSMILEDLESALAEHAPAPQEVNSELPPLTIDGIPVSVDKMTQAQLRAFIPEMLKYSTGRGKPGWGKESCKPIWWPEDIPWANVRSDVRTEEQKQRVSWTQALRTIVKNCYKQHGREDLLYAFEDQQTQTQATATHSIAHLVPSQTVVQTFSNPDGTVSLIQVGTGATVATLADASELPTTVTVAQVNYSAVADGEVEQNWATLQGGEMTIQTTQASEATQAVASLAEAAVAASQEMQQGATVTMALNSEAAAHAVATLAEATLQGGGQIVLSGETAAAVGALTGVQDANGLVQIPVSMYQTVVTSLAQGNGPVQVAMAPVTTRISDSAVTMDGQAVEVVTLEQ
# Chain of Bile acid receptor (Homo sapiens) (Q96RI1 whole entry, looked up, the tested form may be a part): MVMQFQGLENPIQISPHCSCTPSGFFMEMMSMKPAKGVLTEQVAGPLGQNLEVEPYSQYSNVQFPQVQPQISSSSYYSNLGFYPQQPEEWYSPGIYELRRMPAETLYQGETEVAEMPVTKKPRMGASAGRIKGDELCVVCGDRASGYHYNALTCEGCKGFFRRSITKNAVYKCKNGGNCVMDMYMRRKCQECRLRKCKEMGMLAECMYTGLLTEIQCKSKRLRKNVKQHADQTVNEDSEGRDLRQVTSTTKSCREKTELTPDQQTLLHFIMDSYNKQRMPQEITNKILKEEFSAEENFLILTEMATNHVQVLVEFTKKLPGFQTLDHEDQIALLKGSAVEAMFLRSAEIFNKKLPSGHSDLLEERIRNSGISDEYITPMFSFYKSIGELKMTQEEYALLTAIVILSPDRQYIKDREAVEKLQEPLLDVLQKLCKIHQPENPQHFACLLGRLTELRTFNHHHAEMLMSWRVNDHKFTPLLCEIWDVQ
# Chain of Transcriptional activator Myb (Homo sapiens) (P10242 whole entry, looked up): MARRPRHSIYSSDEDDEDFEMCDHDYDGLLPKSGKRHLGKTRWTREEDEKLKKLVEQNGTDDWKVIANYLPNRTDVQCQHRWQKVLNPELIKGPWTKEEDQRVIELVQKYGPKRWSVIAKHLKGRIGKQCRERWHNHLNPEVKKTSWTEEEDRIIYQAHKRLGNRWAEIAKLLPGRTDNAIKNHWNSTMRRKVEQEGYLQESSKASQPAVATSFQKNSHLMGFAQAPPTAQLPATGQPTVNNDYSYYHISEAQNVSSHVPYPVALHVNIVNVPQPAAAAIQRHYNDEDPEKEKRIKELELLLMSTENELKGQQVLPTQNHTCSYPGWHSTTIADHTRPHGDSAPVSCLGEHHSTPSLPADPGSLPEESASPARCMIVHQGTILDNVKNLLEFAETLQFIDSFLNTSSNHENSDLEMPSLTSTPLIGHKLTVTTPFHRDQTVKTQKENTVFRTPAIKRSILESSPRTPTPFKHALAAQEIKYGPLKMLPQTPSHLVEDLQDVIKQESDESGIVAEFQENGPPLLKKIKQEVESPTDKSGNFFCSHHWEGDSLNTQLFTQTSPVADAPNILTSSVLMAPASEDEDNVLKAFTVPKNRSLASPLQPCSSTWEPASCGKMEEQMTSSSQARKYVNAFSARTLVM
# Chain of Nuclear receptor subfamily 4 group A member 2 (Homo sapiens) (P43354 whole entry, looked up, the tested form may be a part): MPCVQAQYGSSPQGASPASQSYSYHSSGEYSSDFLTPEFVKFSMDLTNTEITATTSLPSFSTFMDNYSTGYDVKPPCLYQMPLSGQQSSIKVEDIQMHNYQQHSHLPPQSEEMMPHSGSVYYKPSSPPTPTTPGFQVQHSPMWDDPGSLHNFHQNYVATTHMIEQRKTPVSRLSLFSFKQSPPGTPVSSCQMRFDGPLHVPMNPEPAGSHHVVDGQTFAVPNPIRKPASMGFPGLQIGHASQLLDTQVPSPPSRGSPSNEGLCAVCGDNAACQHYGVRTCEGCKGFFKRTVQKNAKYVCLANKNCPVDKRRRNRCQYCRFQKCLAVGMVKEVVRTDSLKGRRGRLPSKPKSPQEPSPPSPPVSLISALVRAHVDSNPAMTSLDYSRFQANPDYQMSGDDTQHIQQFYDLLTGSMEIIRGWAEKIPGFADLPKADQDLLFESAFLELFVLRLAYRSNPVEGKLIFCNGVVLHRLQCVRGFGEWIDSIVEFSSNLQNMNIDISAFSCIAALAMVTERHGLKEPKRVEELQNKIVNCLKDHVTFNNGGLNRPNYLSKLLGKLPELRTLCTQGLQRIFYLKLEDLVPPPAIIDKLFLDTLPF
# Chain of Oxysterols receptor LXR-alpha (Homo sapiens) (Q13133 whole entry, looked up, the tested form may be a part): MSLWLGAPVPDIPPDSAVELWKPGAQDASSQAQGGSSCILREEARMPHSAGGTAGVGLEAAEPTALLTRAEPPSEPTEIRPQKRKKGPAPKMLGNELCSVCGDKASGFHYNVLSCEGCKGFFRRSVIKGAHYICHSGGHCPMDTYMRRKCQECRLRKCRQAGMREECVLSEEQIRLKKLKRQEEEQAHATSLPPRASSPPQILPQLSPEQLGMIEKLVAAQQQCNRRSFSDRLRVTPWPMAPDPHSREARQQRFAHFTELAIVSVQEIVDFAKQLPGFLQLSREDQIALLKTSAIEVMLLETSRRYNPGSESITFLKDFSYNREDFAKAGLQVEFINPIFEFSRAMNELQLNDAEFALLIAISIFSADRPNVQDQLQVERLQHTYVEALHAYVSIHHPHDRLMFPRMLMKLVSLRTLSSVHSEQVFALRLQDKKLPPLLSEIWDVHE
# Chain of Oxysterols receptor LXR-beta (Homo sapiens) (P55055 whole entry, looked up, the tested form may be a part): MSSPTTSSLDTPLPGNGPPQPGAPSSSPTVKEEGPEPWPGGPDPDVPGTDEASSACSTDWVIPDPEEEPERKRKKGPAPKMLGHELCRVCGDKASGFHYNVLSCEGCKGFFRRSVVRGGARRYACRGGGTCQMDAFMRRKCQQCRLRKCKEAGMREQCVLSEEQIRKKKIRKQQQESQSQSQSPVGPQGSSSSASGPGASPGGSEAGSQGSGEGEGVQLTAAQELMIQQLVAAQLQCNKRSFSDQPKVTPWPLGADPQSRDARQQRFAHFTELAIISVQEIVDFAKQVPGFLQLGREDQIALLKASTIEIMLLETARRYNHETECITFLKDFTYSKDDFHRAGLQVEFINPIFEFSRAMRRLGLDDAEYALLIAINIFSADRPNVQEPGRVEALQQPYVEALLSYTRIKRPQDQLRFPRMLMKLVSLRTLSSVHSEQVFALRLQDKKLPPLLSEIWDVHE
# Chain of Hepatocyte nuclear factor 4-alpha (Homo sapiens) (P41235 whole entry, looked up): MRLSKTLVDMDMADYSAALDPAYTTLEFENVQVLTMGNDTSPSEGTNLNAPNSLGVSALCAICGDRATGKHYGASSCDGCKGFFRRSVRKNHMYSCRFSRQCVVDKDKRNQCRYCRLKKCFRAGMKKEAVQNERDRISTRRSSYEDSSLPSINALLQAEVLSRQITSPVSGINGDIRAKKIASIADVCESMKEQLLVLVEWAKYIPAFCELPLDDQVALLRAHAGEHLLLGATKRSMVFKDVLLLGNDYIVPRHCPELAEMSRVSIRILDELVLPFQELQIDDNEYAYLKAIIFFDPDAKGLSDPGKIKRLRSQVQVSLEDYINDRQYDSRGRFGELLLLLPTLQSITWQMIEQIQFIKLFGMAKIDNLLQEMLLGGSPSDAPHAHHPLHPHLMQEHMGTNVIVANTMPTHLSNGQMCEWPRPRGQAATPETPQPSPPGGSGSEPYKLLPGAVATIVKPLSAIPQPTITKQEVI
SMILES,outcome [1],outcome [2],outcome [3],outcome [4],AC50 [5],outcome [6],outcome [7],outcome [5],outcome [8],outcome [9],AC50 [4],AC50 [6]
CC1COCc2cc3c(cc21)C(C)(C)C(C)C3(C)C (stereo not given),inactive,inactive,inactive,inactive,162 µM (active),inactive,–,–,–,–,–,–
Cc1ccccc1C(OCCN(C)C)c1ccccc1 (stereo not given),inactive,inactive,–,–,–,inactive,inactive,inactive,–,–,–,–
CC[N+](CC)(CC)Cc1ccccc1,inactive,inactive,–,–,–,inactive,inactive,inactive,inactive,inactive,–,–
CN(C)c1ccc(C(=C2C=CC(=[N+](C)C)C=C2)c2ccccc2)cc1,inactive,–,inactive,–,–,inactive,inactive,inactive,inactive,inactive,543 nM (active) and 1.4 µM (active),–
Nc1ccc(O)c(C(=O)O)c1,inactive,inactive,–,inactive,–,inactive,inactive,inactive,inactive,–,–,–
C=Cc1ccc(O)c(OC)c1,inactive,inactive,–,–,–,inactive,inactive,inactive,inactive,–,–,–
FC1(F)C=CC(F)(F)C1(F)F,inactive,inactive,–,inactive,–,inactive,–,inactive,–,–,–,–
C=CCOCC(CO)(CO)CO,inactive,inactive,–,–,–,inactive,inactive,inactive,inactive,–,–,–
O=C(NCc1ncc(C(F)(F)F)cc1Cl)c1c(Cl)cccc1Cl,inactive,inactive,–,–,–,inactive,inactive,inactive,inactive,inactive,–,–
C=CC(F)(F)C(F)(F)C(F)(F)C(F)(F)F,inactive,–,inactive,–,–,inactive,–,inactive,inactive,inactive,–,–
O=S(=O)(O)c1ccccc1,inactive,–,inactive,–,–,inactive,inactive,inactive,inactive,inactive,–,–
CCN(CCC#N)c1ccccc1,inactive,inactive,–,inactive,–,inactive,inactive,inactive,–,inactive,–,–
FC(F)(F)N1C(F)(F)C(F)(F)OC(F)(F)C1(F)F,inactive,–,inactive,–,–,inactive,inactive,inactive,inactive,inactive,–,–
CCOC(OCC)C(=O)c1ccccc1,inactive,inactive,–,inactive,–,inactive,inactive,inactive,inactive,–,–,–
Cc1ccccc1OCC(=O)O,inactive,inactive,–,inactive,164 µM (active),inactive,inactive,–,–,–,–,–
CCCCN(C)C,inactive,–,inactive,inactive,–,inactive,–,inactive,inactive,inactive,–,–

SMILES,outcome [1],outcome [2],outcome [3],outcome [4],AC50 [5],outcome [6],outcome [7],outcome [5],outcome [8],outcome [9],AC50 [4],AC50 [6]
O=P(O)(O)CCC(F)(F)C(F)(F)C(F)(F)C(F)(F)C(F)(F)C(F)(F)F,inactive,inactive,–,–,–,inactive,inactive,inactive,inactive,–,–,–
O=S(=O)(O)C(F)(F)C(F)(F)C(F)(F)C(F)(F)C(F)(F)C(F)(F)C(F)(F)C(F)(F)C(F)(F)C(F)(F)F,inactive,inactive,–,inactive,–,inactive,inactive,inactive,inactive,–,–,–
O=CC(F)(F)C(F)(F)C(F)(F)C(F)F,inactive,inactive,inactive,inactive,–,inactive,inactive,inactive,–,–,–,–
NCc1cccc(CN)c1,inactive,inactive,–,–,–,inactive,inactive,inactive,–,inactive,–,–
Cc1cc(Cc2cc(C)cc(C(C)(C)C)c2O)c(O)c(C(C)(C)C)c1,inactive,inactive,inactive,–,25.6 µM (active),–,–,–,–,–,–,180 µM (active)
Cc1ccc(C(=O)c2ccccc2)cc1,inactive,–,–,inactive,–,inactive,inactive,inactive,inactive,–,–,–
CCCCCCCC(OC)OC,inactive,–,–,inactive,–,inactive,–,inactive,–,inactive,–,–
Oc1ccc(Cc2ccccc2O)cc1,inactive,–,inactive,–,–,inactive,inactive,inactive,inactive,–,–,–
OCC(F)(F)C(F)(F)C(F)(F)C(F)(F)C(F)(F)C(F)(F)C(F)(F)C(F)(F)C(F)(F)C(F)(F)C(F)(F)F,inactive,–,–,–,–,inactive,inactive,inactive,inactive,inactive,–,–
Cc1ccc2ccc3ccc(C)cc3c2c1,inactive,–,inactive,–,–,inactive,–,inactive,inactive,inactive,–,–
COc1cc(OC)nc(NC(=O)NS(=O)(=O)Nc2ccccc2C(=O)N(C)C)n1,inactive,–,inactive,inactive,–,inactive,–,inactive,inactive,–,–,–
CCc1cccc(CC)c1N(COC)C(=O)CS(=O)(=O)O,inactive,–,–,–,–,inactive,inactive,inactive,inactive,–,–,–
O=C(O)CCC(F)(F)C(F)(F)C(F)(F)C(F)(F)C(F)(F)C(F)(F)F,inactive,–,inactive,inactive,–,inactive,inactive,inactive,–,–,–,–
CCC1CO1 (stereo not given),inactive,–,–,–,–,inactive,–,inactive,inactive,–,–,–
O=C1Cc2ccccc2N1c1c(Cl)cccc1Cl,inactive,–,–,–,–,inactive,inactive,inactive,inactive,–,–,–
c1cc2cccc3c4cccc5cccc(c(c1)c23)c54,inactive,–,–,inactive,–,inactive,–,inactive,–,inactive,–,–
